Most compounds without a hit are left out; they make up all but 9.4% or so of the library.
NPC1 promoter act – qHTS Assay for NPC1 Promoter Activators; Huh7 NPC1 promoter luciferase reporter, 24 h; Potency, µM (series often up to 9.22 µM), without a hit: top-dose activation, actives largely listed as activators; actives 2.4% (n = 320,000); AID 485313, 2010; note: % of control where 0% means no effect; nearly all actives have a fitted effect of over 60% in size
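Cells: Huh7 expressing luciferase under the NPC1 promoter, 1500/well. Seeded 2 h, compound added, incubated 24 h at 37 °C. Luciferase reagent, 10 min ambient, then luminescence.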
SMN2 splice up – qHTS Assay for Enhancers of SMN2 Splice Variant Expression | Potency, µM (series often up to 46.1 µM), inactives show top-dose activity change, positive = activation, most hits filed as activators | actives 2.8% (n = 210,000) | HEK293 SMN2-luciferase splicing reporter, luminescence, 30-36 h; note: % of control where 0% means no effect; nearly all actives have a fitted effect of over 55% in size
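qHTS luciferase splicing reporter: luminescence rises when SMN2 exon 7 is included in transfected HEK293 cells. Compound exposure lasted 30-36 h at 37C, with 4.5 mM final sodium butyrate as control, followed by a ONE-Glo read.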
FLuc counter – qHTS profiling assay for firefly luciferase inhibitor/activator using purifed enzyme and Km concentrations of substrates (counterscreen for miR-21 project); Luciferin 4-monooxygenase (Photinus pyralis), P08659; purified FLuc, Km substrates, luminescence inhibition; Potency, µM (doses to about 57.5 µM), without a hit: at the top dose activity change, negative = inhibition, actives largely listed as inhibitors; actives 6.9% (n = 360,000); AID 588342, 2011;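 note: plate controls were vehicle for no effect and reference inhibitor for full effect; nearly all actives have a fitted effect of over 55% in size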
Target sequence (P08659 whole entry, looked up): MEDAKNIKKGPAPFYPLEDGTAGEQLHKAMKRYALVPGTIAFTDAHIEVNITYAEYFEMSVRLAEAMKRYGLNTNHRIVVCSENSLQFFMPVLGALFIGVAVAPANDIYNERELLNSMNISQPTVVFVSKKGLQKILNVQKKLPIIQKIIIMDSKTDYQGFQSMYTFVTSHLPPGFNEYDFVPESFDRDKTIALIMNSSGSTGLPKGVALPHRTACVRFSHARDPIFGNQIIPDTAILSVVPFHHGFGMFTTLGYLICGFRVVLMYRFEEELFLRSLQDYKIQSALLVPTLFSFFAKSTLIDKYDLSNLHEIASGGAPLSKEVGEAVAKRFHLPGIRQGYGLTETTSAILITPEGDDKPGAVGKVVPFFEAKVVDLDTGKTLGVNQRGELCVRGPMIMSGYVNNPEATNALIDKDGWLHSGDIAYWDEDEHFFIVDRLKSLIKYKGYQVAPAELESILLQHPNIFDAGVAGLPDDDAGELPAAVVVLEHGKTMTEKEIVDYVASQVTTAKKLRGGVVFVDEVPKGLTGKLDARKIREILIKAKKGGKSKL
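Purified P. pyralis luciferase, 10 nM final, with Km-level 10 uM D-luciferin and 10 uM ATP in 50 mM Tris acetate pH 7.5, 10 mM Mg acetate, 0.01% Tween-20, 0.05% BSA; 6-point qHTS titration about 60 µM downward; luminescence read.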
Rab9 prom act – qHTS Assay for Rab9 Promoter Activators | AID 485297, 2010 | Potency, µM (doses to about 9.22 µM), for the others: at the top dose activation, negative = inhibition, usual class: activators | actives 2.8% (n = 320,000) | Huh7 Rab9 promoter-luciferase reporter, luminescence, 24 h; note: % of control where 0% means no effect; nearly all actives have a fitted effect of over 60% in size
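Luciferase signal after 10 min detection reagent at ambient indicates Rab9 promoter upregulation; stably transfected Huh7 cells were treated 24 h with compound in DMSO at 37 °C, 5% CO2.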
ELG1 genotoxic – qHTS screen for small molecules that induce genotoxicity in human embryonic kidney (HEK293T) cells expressing luciferase-tagged ELG1; HEK293T ELG1-luciferase reporter, luminescence, 16 h; Potency, µM (titrated, usually from 46 µM), for inactives: at the highest dose activity change, positive = activation, hits mostly activators; actives 1.3% (n = 330,000); note: % of control where 0% means no effect; nearly all actives have a fitted effect of over 60% in size
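16 hr compound incubation (37 °C, 5% CO2) of HEK293T cells carrying luciferase-tagged ELG1; luciferase then measured by ONE-Glo luminescence after 30 min at RT.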
ELG1 repair inh – qHTS screen for small molecules that inhibit ELG1-dependent DNA repair in human embryonic kidney (HEK293T) cells expressing luciferase-tagged ELG1. actives 2.3% (n = 330,000). HEK293T ELG1-luciferase reporter, luminescence, 16 h; DNA damage induced by 5-fluorouridine. Potency, µM (top dose mostly 46.1 µM), for inactives: at the highest dose activity change, negative = inhibition, actives largely listed as inhibitors; note: % is set by controls: 0 for no effect and ±100 for the full control effect; nearly all actives have a fitted effect of over 55% in size
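In this reporter screen, reduction of luminescence relative to DMSO vehicle indicated activity. Compounds and 5-fluorouridine were added together to 2,000 cells per well, incubated for 16 hr at 37 °C, then developed with ONE-Glo.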
The depositor's hits bear a star; ? = inconclusive; nt = not tested or not shown; [ ] = remark or other dose. Calls come from the whole dose curve; as a rule, active = well fitted curve in the direction sought with a large enough effect; inconclusive = small, poorly fitted or top-dose-only effect, or another doubt; inactive = no such curve, though single readings can be large; an effect the other way counts as inactive or inconclusive. Potency is the fitted concentration of half-maximal effect.

SMILES	NPC1 promoter act	SMN2 splice up	FLuc counter	Rab9 prom act	ELG1 genotoxic	ELG1 repair inh
Cc1ccc(C)c(-c2nc3ccc(N)cc3[nH]2)c1	-2.6%	15.6%	?	-1.3%	?	?
O=C(Nc1ccc(-c2ccccc2)cc1)c1ccco1	-4.0%	-4.1%	4.0%	0.5%	8.5%	7.4%
Cc1cccc(C(=O)Nc2ccn(C)n2)c1	?	nt	?	2.51µM*	?	?
O=C(Nc1cnc2sccn2c1=O)c1ccc(Cl)cc1Cl	0.447µM*	8.91µM*	2.13µM*	1µM*	2.59µM*	?
O=C(Cn1nnc(-c2ccc(OCc3ccccc3F)cc2)n1)N1CCOCC1	?	13.4%	2.69µM*	?	?	?
NNc1nc(-c2ccccc2)cs1	14.4%	-48.1%	?	16.1%	?	-8.8%
Cc1cc(C)c2nc(N3CCCC(C(=O)NCCN4CCOCC4)C3)sc2c1 (configuration not stated)	?	15.8µM*	13.5µM*	9.4%	?	?
Cc1c(Cl)cccc1NC(=O)C1CCCN(c2nnc(-n3c(C)ccc3C)s2)C1 (configuration not stated)	nt	-27.2%	5.4%	nt	nt	nt
Cc1ccc(S(=O)(=O)c2nc(-c3ccccc3F)oc2N2CCCCC2)cc1	nt	-10.5%	-10.6%	nt	nt	nt
COc1ccc(-c2cc(C(F)(F)F)n3nc(C(=O)O)c(Cl)c3n2)cc1OC	nt	-2.4%	-16.0%	nt	nt	nt
Cc1ccc(NC(=O)c2c(C)noc2C)cc1	-0.1%	-18.1%	3.0%	-1.5%	2.7%	7.6%
Cc1ccc(-c2c[n+](Cc3ccc(Cl)c(Cl)c3)c3n2CCC3)cc1	-9.2%	-30.3%	0.0%	-7.3%	-11.8%	20.6µM*
c1ccc(-c2ncc3c(ccc4ccccc43)n2)cc1	3.98µM*	0.501µM*	0.0849µM*	0.794µM*	0.651µM*	?
O=c1[nH]c(N/N=C\c2ccc(F)cc2)nc2ccccc12	?	10µM*	4.78µM*	1.26µM*	?	?
c1cnc2ccc(-c3ccc4ncccc4c3)cc2c1	1µM*	nt	0.601µM*	0.447µM*	?	?
CC1CCc2c(sc3ncn(Cc4ccc(C(=O)O)cc4)c(=O)c23)C1 (configuration not stated)	20.3%	28.4%	21.3µM*	19.5%	?	?
Nc1ccc(-n2ccnc2)cc1	4.8%	-10.4%	-2.4%	-10.0%	-0.1%	-4.1%
COc1ccc(-c2cc(C(F)(F)F)n3nc(C(=O)N(C)Cc4ccccc4)cc3n2)cc1OC	0.5%	-20.1%	-3.9%	-10.1%	-6.4%	20.6µM*
FC(F)(F)c1cnc(COc2ccc(Cl)cc2Cl)c(Cl)c1	-0.1%	nt	?	0.5%	5.7%	14.7%
Cc1ccc2oc(-c3ccc(Cl)c(NC(=O)c4ccc(-c5ccccc5[N+](=O)[O-])o4)c3)nc2c1	nt	-9.5%	?	nt	nt	nt
CCCCOCCOCCOCc1cc2c(cc1CCC)OCO2	nt	2.3%	nt	nt	nt	nt
CSc1ncccc1C(=O)OCc1ccccc1F	?	27.7%	15.1µM*	27.8%	16.5%	?
COc1ccc(OC)c(CNc2ncnc3onc(-c4ccc(Cl)cc4)c23)c1	nt	-4.4%	4.0%	nt	nt	nt
COc1ccc([N+](=O)[O-])cc1NC(=O)c1csc(C)c1	15.6%	nt	2.69µM*	0.2%	-1.8%	?
CC(=O)NCc1nc2cccnc2n1Cc1ccccc1	nt	nt	0.2%	nt	nt	nt
SMILES	NPC1 promoter act	SMN2 splice up	FLuc counter	Rab9 prom act	ELG1 genotoxic	ELG1 repair inh
Cc1cccc(N=c2oc3cc(O)ccc3cc2C(N)=O)c1	17.8%	-7.1%	?	1.6%	-8.8%	4.61µM*
Cn1c(=Nc2ccccc2)sc2ccccc21	14.1%	-19.9%	21.3µM*	24.0%	?	?
COc1ccc(C)cc1-n1cnc2cc(C(=O)NC3CCCCCC3)ccc21	nt	nt	-5.7%	nt	nt	nt
Cc1ccc(C(=O)N/N=C/c2ccoc2)cc1C	?	nt	26.9µM*	?	?	?
O=C(Cc1ccccc1)Nc1sc2c(c1C(=O)Nc1ccc(Br)cc1)CCCC2	nt	-7.5%	5.0%	nt	nt	nt
Cc1nc2cc(NC(=O)c3ccc(Br)s3)ccc2s1	0.398µM*	nt	0.477µM*	0.316µM*	?	?
COc1ccc(C(=O)N=c2sc3c(C)ccc(OC)c3n2C)cc1	?	3.98µM*	0.601µM*	?	0.461µM*	?
COc1cc2c(cc1OC)CN(CC(=O)Nc1ccccc1C(=O)NC1CC1)CC2	0.4%	nt	0.6%	-0.3%	1.4%	-10.0%
O=C(O)COc1ccc(NC(=O)c2ccc3c(c2)C(=O)N(C2CCCCC2)C3=O)cc1	0.6%	nt	-0.8%	-1.8%	-3.3%	?
O=C(Nc1ccc2ncccc2c1)c1ccccc1Br	?	nt	12µM*	2.82µM*	6.51µM*	?
CC1CCc2c(sc3ncn(CC(=O)N=Nc4c(O)[nH]c5ccccc45)c(=O)c23)C1 (configuration not stated)	-2.7%	nt	0.4%	-5.8%	-2.1%	3.2%
CC(=O)Nc1ccc(S(=O)(=O)NC2(C(F)(F)F)NC(=O)N(CCc3ccc(F)cc3)C2=O)cc1 (configuration not stated)	nt	-17.8%	-16.6%	nt	nt	nt
CCSc1nnc(NC(=O)c2ccco2)s1	25.3%	11.2µM*	?	?	?	?
C/C(=N/NC(=O)c1ccc2c(c1)OCO2)c1ccc(NC(=O)c2ccc(F)cc2)cc1	16.1%	nt	-6.9%	22.8%	14.6µM*	?
O=C(Nc1scc(-c2ccccc2)c1C(=O)O)c1ccc(F)cc1	29.1%	nt	12µM*	?	5.1%	?
Cc1ccc(-c2noc(-c3nnn(CC(=O)Nc4ccc(C)c(Cl)c4)c3N)n2)cc1	nt	nt	-11.0%	nt	nt	nt
CCCN1CCC(=O)N([C@H](CSc2ccccc2)c2ccccc2)CC1	?	nt	?	?	13.8%	?
CC(CNC(=O)c1cc(COc2ccc3ncccc3c2)on1)c1ccccc1 (configuration not stated)	-12.3%	nt	-16.7%	-16.5%	-19.3%	10.3µM*
COCc1cc(C)nc2sc(C(=O)Nc3ccccc3O)c(N)c12	nt	-10.7%	-0.8%	nt	nt	nt

High-throughput results: PubChem BioAssay, National Center for Advancing Translational Sciences (NCATS)
